The source holds several records for some structures; these can differ, active in one and inactive in another. Active and inactive are the calls of the source. How the source made its calls: active means hit-call score of the fitted dose curve at least 0.9, where 1 is the maximum; inactive means score below 0.9.

The assay is described as follows: ATG_SREBP_CIS: Attagene CIS-FACTORIAL HepG2 Assay for human Sterol Regulatory Element Binding (SREBP) (AID 2282962). Particulars: HepG2 Attagene cis-factorial SREBP reporter, mRNA; actives raise or lower the signal. How it is done: ATG_CIS is a cell-based, multiplexed-readout assay that uses HepG2, a human liver cell line, with measurements taken at 24 hours after chemical dosing in a 24-well plate.ATG_SREBP_CIS is one of 52 assay component(s) measured or calculated from the ATG_CIS assay. It is designed to make measurements of mRNA induction, a form of inducible reporter, as detected with fluorescence intensity signals by Reverse transcription polymerase chain reaction (RT-PCR) and Capillary electrophoresis technology.Data from the assay component ATG_SREBP_CIS was analyzed into 1 assay endpoint. This assay endpoint, ATG_SREBP_CIS, was analyzed with bidirectional fitting relative to DMSO as the negative control and baseline of activity. Using a type of inducible reporter, measures of mRNA for gain or loss-of-signal activity can be used to understand the reporter gene at the transcription factor-level as they relate to the gene SREBF1. Furthermore, this assay endpoint can be referred to as a primary readout, because this assay has produced multiple assay endpoints where this one serves a reporter gene function. To generalize the intended target to other relatable targets, this assay endpoint is annotated to the dna binding intended target family, where the subfamily is basic helix-loop-helix leucine zipper.
Human liver HepG2 cells are transiently transfected with multiple reporter transcription units (MRTUs) in 6-well plates using FuGene 6 reagent (Roche; 3 ml FuGene/1 mg DNA). The MRTU constructs are regulated by a cis-regulating element (promoter). […] A major difference between the CIS and TRANS system is that in CIS activities of endogenous TFs are measured, whereas the TRANS assay evaluates changes in activities of exogenous, chimeric NR-Gal4 proteins. […] At the end of 24 hour incubation, total RNA was isolated using TriZol reagent (Invitrogen). The isolated RNA is then reverse-transcribed using oligo(dT) primer and Mo-MLV reverse transcriptase (Invitrogen) with DNAse I (Ambion) treatment for 30 min. The one-tenth of the produced cDNA was amplified by PCR using Taq DNA polymerase (Invitrogen) and two reporter sequence-specific primers. The PCR products were fluorescently labeled by primer extension with 6-arboxyfluorescein (6-FAM) 5'-labeled reporter sequence-specific primer (2 min at 95 C, 20 s at 68 C and 10 min at 72 C) and these products were digested with 5U of HpaI (New England Biolabs) for 2h at 37 C. The fragments were purified using Qiaquick PCR columns (Qiagen), analyzed on an ABI 3130xL genetic analyzer (Applied Biosystems) with peak positions identified by using a set of X-rhodamine (ROX)-labeled MapMarker1000 molecular weight standards (BioVentures). The raw capillary electrophoresis data was processed using Attagraph software (Attagene).
Take `CCCN(CCC)C(=O)SCC`: the result was inactive.

On to `CC(=O)S[C@@H]1CC2=CC(=O)CC[C@]2(C)[C@H]2CC[C@@]3(C)[C@@H](CC[C@@]34CCC(=O)O4)[C@H]12`, for which the compound was classed as inactive and the AC50 was 100 µM (active).

In the case of `CC(C)CCCCCCc1ccc(O)cc1`, the AC50 is 20.2 µM (active) and the call was inactive.

On to `CCNc1nc(N)nc(Cl)n1`, for which the outcome was inactive.

As to `O=C(O)c1ccccc1`, the call was inactive.

For the compound `COCCO`, the outcome was inactive.

As to `CC1(C)C(C=C(Cl)Cl)C1C(=O)OCc1cccc(Oc2ccccc2)c1` (stereo not given), the call was inactive.

Regarding `O=C(c1ccc(O)cc1O)c1ccc(O)cc1O`, the compound was classed as inactive.

Regarding `CCOC(=O)NCCOc1ccc(Oc2ccccc2)cc1`, the result was inactive.

Regarding `CCOC(=O)C(C)Oc1ccc(Oc2cnc3cc(Cl)ccc3n2)cc1` (stereo not given), the result was inactive.

With `CCCOC(=O)NCCCN(C)C`, the compound was classed as inactive.

On to `COc1nc(C)nc(NC(=O)NS(=O)(=O)c2ccccc2OCCCl)n1`, for which the result was inactive.

As to `S=C(S)NCCNC(=S)S.[Mn+2].[S-]C([S-])=NCCN=C([S-])[S-].[Zn+2]`, the outcome was inactive.

Take `N[C@@H](Cc1cc(I)c(Oc2ccc(O)c(I)c2)c(I)c1)C(=O)O`: the result was inactive.

For `c1ccc(Nc2ccccc2)cc1`, the outcome was inactive.

For the compound `COC(=O)CSc1cc(N=c2sc(=O)n3n2CCCC3)c(F)cc1Cl`, the outcome was inactive.

As to `CCCCCCC(C)OC(=O)COc1nc(F)c(Cl)c(N)c1Cl` (stereo not given), the result was inactive.

As to `C=CCOC(Cn1ccnc1)c1ccc(Cl)cc1Cl` (stereo not given), the half-maximal activity concentration (AC50) was 6.99 µM (active).

Turning to `CCCCOCCOCCOCc1cc2c(cc1CCC)OCO2`, the outcome was inactive.

In the case of `OB(O)O`, the result was inactive.

As to `COC(=O)c1ccccc1C(=O)O`, the outcome was inactive.

For `C[C@]12C[C@H](O)[C@H]3[C@@H](CCC4=CC(=O)CC[C@@]43C)[C@@H]1CC[C@@H]2C(=O)CO`, the result was inactive.

Consider `COC(=O)c1ccccc1S(=O)(=O)NC(=O)Nc1nc(OC(F)F)cc(OC(F)F)n1`, for which the result was inactive.

For the compound `CCCCCOC(=O)COc1cc(N2C(=O)C3=C(CCCC3)C2=O)c(F)cc1Cl`, the call was inactive.

Consider `COC(=O)c1cccc(C)c1S(=O)(=O)NC(=O)Nc1nc(OCC(F)(F)F)nc(N(C)C)n1`, for which the call was inactive.

Consider `CN(C)C(=O)Nc1ccc(Cl)c(Cl)c1`, for which the compound was called inactive.

In the case of `CSC(=O)c1cccc2nnsc12`, the compound was called inactive.

Regarding `CC(=O)[C@H]1CC[C@H]2[C@@H]3CCC4=CC(=O)CC[C@]4(C)[C@H]3CC[C@]12C`, the concentration at half-maximal activity (AC50) was 33.4 µM (active) [middle of 4 runs].

For the compound `COc1c(Cl)ccc(Cl)c1C(=O)O`, the call was inactive.

Regarding `CC(C)(C)[C@@H](O)[C@@H](Cc1ccc(Cl)cc1)n1cncn1`, the result was inactive.

On to `CC(C)(c1ccc(O)cc1)c1ccc(O)cc1`, for which the compound was classed as inactive.

For the compound `O=C(c1ccccc1)C1CCCCC1`, the compound was classed as inactive.

For the compound `CCSC(=O)N(CC(C)C)CC(C)C`, the call was inactive.

With `CCOC(=O)c1ccc(O)cc1`, the compound was called inactive and the half-maximal activity concentration (AC50) is 43.7 µM (active).

`CCOC(=O)C(C)Oc1ccc(Oc2nc3ccc(Cl)cc3o2)cc1` (stereo not given): the compound was called inactive.

Regarding `CCN(Cc1c(F)cccc1Cl)c1c([N+](=O)[O-])cc(C(F)(F)F)cc1[N+](=O)[O-]`, the call was inactive.

As for `CCC(C)OC(=O)N1CCCCC1CCO` (stereo not given), the compound was classed as inactive.

Source of the values: PubChem BioAssay (EPA / NIEHS).
